High-throughput results from PubChem BioAssay.
Many of the other results were omitted from the sample, so hits are more common in it than they were.
RECQ1 helicase: RECQ1 (human) helicase inhibition | RECQ1 DNA unwinding, red fluorescence kinetic read | Potency, µM (highest dose often 57.3 µM), without a hit: at the highest dose activity, negative = inhibition, hits mostly inhibitors | 240,000 compounds, 0.54% hits | AID 2549;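 further: plate controls were vehicle for no effect and no enzyme for full effect; nearly all actives have a fitted effect of over 30% in size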
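50 nM RECQ1T1 preincubated 15 min with compound in Tris pH 8.0 buffer with MgCl2, DTT, Tween-20 and 2.5 ug/ml poly(dI-dC); started with 200 nM TAMRA/BHQ-2 forked duplex and 2 mM ATP. Unwinding read as fluorescence (525/598 nm), two reads 2 h apart.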
JMJD2E inh: blocks human JMJD2E demethylase activity | B2RXH2 | JMJD2E catalytic domain, FDH-coupled NADH fluorescence (FDH is formaldehyde dehydrogenase) | Potency, µM (highest dose often 57.1 µM), for the others: top-dose activity change, negative = inhibition, usual class: inhibitors | 230,000 compounds, 1.6% hits | AID 2147; active means well fitted inhibition curve with a large enough effect, not every such curve was filed as active; inconclusive means small, poorly fitted or top-dose-only effect, or another doubt; inactive means no such curve, though single readings can be large or run the other way;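 further: 0% = wells with enzyme and -100% = buffer wells without enzyme; nearly all actives have a fitted effect of over 50% in size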
Target sequence (B2RXH2 1-337 limits assumed): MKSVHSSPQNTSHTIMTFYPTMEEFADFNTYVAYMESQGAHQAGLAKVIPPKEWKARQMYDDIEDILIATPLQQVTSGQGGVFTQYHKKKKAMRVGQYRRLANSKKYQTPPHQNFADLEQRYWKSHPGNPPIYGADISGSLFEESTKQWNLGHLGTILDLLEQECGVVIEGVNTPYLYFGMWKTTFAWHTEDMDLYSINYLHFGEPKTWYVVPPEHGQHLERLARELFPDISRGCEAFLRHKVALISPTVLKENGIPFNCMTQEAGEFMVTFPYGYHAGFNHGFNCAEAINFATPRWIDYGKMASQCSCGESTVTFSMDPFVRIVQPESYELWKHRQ
PKM2 activator: increases activity of human pyruvate kinase M2 | P14618 | purified PKM2, Kinase-Glo ATP luminescence, activation; response scale: 0% is enzyme alone, no compound | Potency, µM (titrated, usually from 57.5 µM), inactives show top-dose activation, most hits filed as activators | 260,000 compounds, 0.34% hits | AID 1631; further: nearly all actives have a fitted effect of over 55% in size
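Purified hPK-M2 (>95% pure) converted ADP (0.1 mM final) to ATP with 0.5 mM PEP in 50 mM imidazole pH7.2, KCl, MgCl2, Tween 20, BSA; 1 h at room temperature. ATP detected by Kinase-Glo luminescence.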
APE1 inh-1: APE1 (human) endonuclease inhibition; P27695; recombinant APE1, TAMRA/BHQ-2 abasic DNA cleavage fluorescence; Potency, µM (titrated, usually from 65.8 µM), without a hit: top-dose activity change, negative = inhibition, most hits filed as inhibitors; 350,000 compounds, 0.35% hits; AID 2517;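 further: plate controls were vehicle for no effect and reference inhibitor for full effect; nearly all actives have a fitted effect of over 55% in size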
Target sequence (P27695 whole entry, looked up): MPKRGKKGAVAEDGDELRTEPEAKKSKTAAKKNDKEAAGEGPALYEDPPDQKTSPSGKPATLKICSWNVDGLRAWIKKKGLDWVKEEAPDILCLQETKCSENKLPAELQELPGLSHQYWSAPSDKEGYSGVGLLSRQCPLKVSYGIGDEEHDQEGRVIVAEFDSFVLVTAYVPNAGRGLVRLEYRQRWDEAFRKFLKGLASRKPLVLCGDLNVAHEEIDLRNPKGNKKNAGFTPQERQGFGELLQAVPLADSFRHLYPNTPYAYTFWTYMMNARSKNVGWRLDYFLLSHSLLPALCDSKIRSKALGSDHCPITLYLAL
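APE1 at 0.75 nM final was preincubated with compound 15 min at room temperature, then 50 nM double-stranded THF abasic-site substrate (5'-TAMRA/3'-BHQ-2) was added. Fluorescence (ex 525/em 598 nm) was read kinetically; third-minus-first read gave activity.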
BLM helicase inh: Bloom syndrome helicase (human) inhibition; recombinant BLM DNA unwinding, fluorescence dequenching; P54132; 350,000 compounds, 0.2% hits; AID 2528; Potency, µM (highest dose often 56.1 µM), for the others: top-dose activity change, negative = inhibition, usual class: inhibitors;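 further: plate controls were vehicle for no effect and no enzyme for full effect; nearly all actives have a fitted effect of over 35% in size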
DNA dye displace: displaces fluorescent dye from DNA, flagging APE1 artifacts | 480 compounds, 7% hits | DNA fluorescent dye displacement counterscreen, fluorescence | shares compounds with APE1 inh-1 | Potency, µM (highest dose often 28.5 µM), for inactives: at the highest dose activity change, negative = inhibition, most hits filed as inhibitors;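 further: loss of thiazole orange fluorescence as the dye is displaced from duplex DNA; 0% = ThO with dsDNA and no compound and -100% = ThO without dsDNA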
EndoIV counter: Endo IV (E. coli) inhibition counter-screen; shares compounds with APE1 inh-1; E. coli Endo IV, fluorogenic AP-site DNA cleavage; Potency, µM (series often up to 27.1 µM), inactives show at the top dose activity change, negative = inhibition, actives largely listed as inhibitors; 560 compounds, 4% hits;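 further: plate controls were uninhibited enzyme wells for no effect and no enzyme buffer wells for full effect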
APE1 inh-2: confirmation of inhibitors of human APE1 endonuclease. shares compounds with APE1 inh-1. purified APE1, fluorogenic abasic-site DNA cleavage. Potency, µM (series often up to 57.1 µM), inactives show at the highest dose activity change, negative = inhibition, actives largely listed as inhibitors. 750 compounds, 44% hits. AID 2572; further: nearly all actives have a fitted effect of over 30% in size
APE1 FP inh: displaces DNA from human APE1 in FP assay | AID 2573 | APE1 binding to TAMRA-labelled double-stranded DNA, fluorescence polarization displacement | shares compounds with APE1 inh-1 | Potency, µM (doses to about 28.5 µM), for the others: at the highest dose activity, negative = inhibition, most hits filed as inhibitors | 480 compounds, 7% hits
Numbers without * were called inactive; ! = not active in a repeat; [ ] = another dose, or the depositor's remark. Unless noted, the call rests on the fitted dose curve; in most records, active means well fitted curve in the direction sought with a large enough effect; inconclusive means small, poorly fitted or top-dose-only effect, or another doubt; inactive means no such curve, though single readings can be large; an effect the other way counts as inactive or inconclusive. Unless noted, on the % scale 0 is the no-effect control and ±100 the full control effect; potency means the concentration at half of the fitted maximal effect.

O=[N+]([O-])c1ccc(Cl)c2c1C1C=CCC1C(c1ccccn1)N2 (stereo not drawn) was read as RECQ1 helicase -16.8%, JMJD2E inh -21.4%, PKM2 activator -28.1%, APE1 inh-1 -11.2% and BLM helicase inh -28.2%.
For CCCC[C@H](NC(=O)[C@H](CC(C)C)NC(=O)[C@@H](Cc1c[nH]c2ccccc12)NC(=O)[C@H](Cc1ccccc1)NC(=O)[C@@H](Cc1c[nH]c2ccccc12)NC(=O)[C@H](CC(N)=O)NC(=O)[C@@H](Cc1c(Cl)cccc1Cl)NC(=O)[C@@H]1CCCN1C(=O)[C@H](Cc1ccccn1)NC(=O)[C@@H]1CCCN1C(=O)[C@H](N)CCCCNC(=O)c1cccnc1)C(N)=O the results were RECQ1 helicase -7.5%, APE1 inh-1 -4.7% and BLM helicase inh -4.8%.
For CC(N=Cc1cccc(O)c1O)c1ccccc1 (stereo not drawn) the results were RECQ1 helicase 22.4µM*, JMJD2E inh 14.1µM*, PKM2 activator 23.0%, APE1 inh-1 14.1µM*, BLM helicase inh -10.0%, DNA dye displace 5.4%, EndoIV counter 12.9%, APE1 inh-2 -6.7%[24.4 µM] and APE1 FP inh -2.8%.
For O=c1cc(CCl)nc2sc3ccccc3n12 the results were RECQ1 helicase -15.7%, JMJD2E inh -2.4%, APE1 inh-1 inconclusive, BLM helicase inh -10.5% and APE1 inh-2 inconclusive.
Screening CCOC(=O)N1CCN(C(=O)c2c(O)c3cccc4c3n(c2=O)CC4)CC1 returned RECQ1 helicase 0.8%, JMJD2E inh 2.4%, PKM2 activator 0.3%, APE1 inh-1 39.8µM*, BLM helicase inh -0.6%, DNA dye displace -14.3%, EndoIV counter 2.0%, APE1 inh-2 -10.1%[24.4 µM] and APE1 FP inh -0.7%.
COc1ccc(CNc2ccnc(-c3ccccc3Cl)n2)c(OC)c1 was read as RECQ1 helicase inactive, APE1 inh-1 -10.3% and BLM helicase inh -0.2%.
COC(=O)C1=COC(C)C2CN3CCc4c([nH]c5ccccc45)C3CC12 (stereo not drawn) was read as RECQ1 helicase 2.1%, JMJD2E inh 2.0%, PKM2 activator -1.6%, APE1 inh-1 12.3% and BLM helicase inh -7.8%.
`CCOC(=O)C1=C(C)NC(=O)NC1c1ccco1` (stereo not drawn) gave RECQ1 helicase -17.8%, JMJD2E inh inconclusive, PKM2 activator -12.0%, APE1 inh-1 inconclusive, BLM helicase inh -12.4%, DNA dye displace 0.4%, EndoIV counter 7.0%, APE1 inh-2 inconclusive and APE1 FP inh -11.2%.
For CCOC(=O)C1=C(C)N=c2s/c(=C/c3ccc(OCC(=O)O)cc3)c(=O)n2C1c1ccc(F)cc1 (stereo not drawn) the results were APE1 inh-1 -40.3% and BLM helicase inh -7.0%.
`O=C1N/C(=C/c2ccc(N3CCOCC3)o2)C(=O)N1c1ccccc1` gave RECQ1 helicase 2.5%, JMJD2E inh 4.6%, PKM2 activator inconclusive, APE1 inh-1 -1.7% and BLM helicase inh 1.4%.
For O=c1[nH]c(Cc2ccccc2)nc2scc(-c3ccccc3)c12 the results were RECQ1 helicase -10.2%, JMJD2E inh 5.3%, PKM2 activator 0.2%, APE1 inh-1 inconclusive, BLM helicase inh -1.6%, DNA dye displace -3.0%, EndoIV counter 2.9%, APE1 inh-2 -6.3%[24.4 µM] and APE1 FP inh 0.0%.
`O=C(c1ccc(NS(=O)(=O)c2cccc([N+](=O)[O-])c2)cc1)N1CCN(C(=O)c2ccco2)CC1` gave APE1 inh-1 -11.1%.
For O=C(NN=C1c2ccccc2-c2ccccc21)c1ccccc1 the results were RECQ1 helicase inconclusive, JMJD2E inh -26.0%, PKM2 activator 7.6%, APE1 inh-1 12.6µM*, BLM helicase inh 55.4% and APE1 inh-2 -28.0%.
CC(=O)c1ccc(NC(=O)CSc2ccsc2[N+](=O)[O-])cc1 was read as RECQ1 helicase inconclusive, JMJD2E inh -7.0%, PKM2 activator -22.9%, APE1 inh-1 inconclusive, BLM helicase inh -21.7%, DNA dye displace inconclusive, EndoIV counter -0.3%, APE1 inh-2 3.55µM* and APE1 FP inh 0.0%.
Screening CC(=O)NCCNc1ncncc1-c1ccc(N(C)C)cc1 returned RECQ1 helicase -5.1%, APE1 inh-1 0.4% and BLM helicase inh 1.2%.
`CN(C)CCC=C1c2ccccc2C=Cc2ccccc21` gave RECQ1 helicase -0.7%, JMJD2E inh -9.9%, APE1 inh-1 2.1%, BLM helicase inh 15.0%, EndoIV counter -11.8%[57.1 µM] and APE1 inh-2 -12.6%.
`NC(=O)c1ccc2c(=O)n3c(-c4cc(Cl)c(N)c(Cl)c4)csc3nc2c1` gave RECQ1 helicase inconclusive, JMJD2E inh inconclusive, PKM2 activator 3.0%, APE1 inh-1 -4.4%, BLM helicase inh -6.9% and APE1 inh-2 -26.1%.
`CCOC(=O)N1CCC(N2Cc3cccc(C(=O)NCc4ccc(OC)cc4)c3C2=O)CC1` gave RECQ1 helicase -3.7%, JMJD2E inh 2.0%, PKM2 activator -1.8%, APE1 inh-1 3.8% and BLM helicase inh -19.2%.
`Cc1cc(O)c(C=O)c2c1C(=O)Oc1c(COC(=O)/C=C/C(=O)O)c(O)c(C(=O)O)c(C)c1O2` gave RECQ1 helicase 3.98µM*, JMJD2E inh inconclusive, APE1 inh-1 1.26µM*, BLM helicase inh 18.0%, EndoIV counter -21.1%[57.1 µM] and APE1 inh-2 11.2µM*.
C=CCc1cccc2cc(C(=O)Nc3ccc(S(=O)(=O)Nc4nnc(CC)s4)cc3)c(=O)oc12 was read as RECQ1 helicase -4.3%, JMJD2E inh -11.9%, PKM2 activator inconclusive, APE1 inh-1 inconclusive, BLM helicase inh inconclusive and APE1 inh-2 39.8µM*.
Screening COC(=O)c1ccc(N2NC(=O)/C(=C/c3ccc(-c4ccc(Cl)c(C(=O)O)c4)o3)C2=O)cc1 returned RECQ1 helicase inconclusive, JMJD2E inh -26.1%, PKM2 activator -1.4%, APE1 inh-1 25.1µM*, BLM helicase inh -10.1%, DNA dye displace 6.31µM*, EndoIV counter -7.2%, APE1 inh-2 inconclusive and APE1 FP inh 0.3%.
Screening O=C(Cn1c(=O)n(Cc2ccco2)c(=O)c2c3c(sc21)CCCCC3)c1ccccc1 returned RECQ1 helicase -28.3%, JMJD2E inh 0.0%, PKM2 activator 12.7%, APE1 inh-1 inconclusive, BLM helicase inh -21.7%, DNA dye displace inconclusive, EndoIV counter -5.7%, APE1 inh-2 -22.9%[24.4 µM] and APE1 FP inh 5.0%.
